Drawing on PubChem BioAssay (NCI), this text covers growth for twelve compounds.

Molecules are shown by their SMILES. The panel holds about 83,000 compounds, 20% with a hit somewhere; the sample as a whole holds those more often.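 Negative percent growth values reflect cell death: -40 means 40% of the cells present at the start died, and -100 means all died.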 Active and inactive are the calls of the source. The calls were made as follows: active = growth percent below 10; inactive = the rest.

The subject of the first assay is HS 578T breast. The experiment in a line: NCI-60 one-dose screen, 48 h (100 = growth as untreated, 0 = no growth, -100 = all killed). Conditions: 10 µM.
Turning to `COc1ccc(CN2[C@H](C(=O)NCc3ccc(C(=O)NO)cc3)Cc3c([nH]c4ccccc34)[C@H]2C2CC2)cc1`, the growth was 32.6% (inactive). With `O=c1cc(-c2ccccc2)oc2cc(OCCCCNCc3ccccc3)cc(O)c12`, the growth was 39.6% (inactive). Turning to `O=c1[nH]c2ccccc2cc1CSc1ccc(Nc2nccc(-c3ccc(C(F)(F)F)cc3)n2)cc1`, the growth was -8.2% (active). With `CN(C)c1ccc(/C=C/c2nc3ccccc3c(=O)n2CC(=O)Nc2ccccc2)cc1`, the growth was 44.7% (inactive). On to `Cc1ccc(-c2nc(Nc3ccc(C)c(S(N)(=O)=O)c3)c3ccccc3n2)cc1`, for which the growth is 102% (inactive).

A further assay has as its system NCI/ADR-RES ovarian. Described as above. As to conditions: 10 µM.
Take `COc1cc(/C=C/C(=O)c2ccc(C(F)(F)F)cc2)ccc1Oc1nc(Nc2ccc(F)cc2)nc(N(C)C)n1`: the growth is 66.7% (inactive). As to `Cc1ccc(/C=C/C(=O)c2ccc(NC(=O)CSc3nnc(-c4c[nH]c5ccccc45)n3-c3ccccc3)cc2)c(C)c1`, the growth was 64.2% (inactive).

As to `COc1ccc(/C=C/C(=O)c2ccc(S(=O)(=O)NCCNc3nc(Nc4ccc(F)cc4)nc(N(C)C)n3)cc2)cc1`, the growth was 28.1% (inactive). The same measure, in the same setting: the result for `N#Cc1c(-c2ccc(Cl)cc2)cc(-c2ccccc2)nc1OCc1ccccc1` reads 76% (inactive); that for `Nc1nnc(-c2c[nH]c3ncccc23)c(-c2c[nH]c3ccc(Br)cc23)n1`, 98.6% (inactive); that for `CC(=O)OC[C@@]1(C)C2CC[C@]3(C)C(CC=C4C5CC(C)(C)CC[C@]5(C(=O)Nc5ccccc5)CC[C@]43C)[C@@]2(C)C[C@@H](OC(C)=O)[C@@H]1OC(C)=O` (some centres not stated), 31.2% (inactive). As for `O=C(CSc1nnc(-c2c[nH]c3ccccc23)n1-c1ccccc1)Nc1ccc(C(=O)/C=C/c2cccc([N+](=O)[O-])c2)cc1`, the growth is 96.3% (inactive).
